The panel holds about 83,000 compounds, 20% with a hit somewhere; the sample as a whole holds those more often.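 For each line, cells grew in 96-well plates with the test compound present at a single concentration for 48 hours.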 Active and inactive are the calls of the source. The calls were made as follows: active = growth percent below 10; inactive = the rest.
System: HL-60(TB) leukemia
Experiment: NCI-60 one-dose screen, 48 h (100 = growth as untreated, 0 = no growth, -100 = all killed)
Settings: 10 µM unless noted

Row | SMILES | growth
1 | Nc1nc(Cl)c2c(ncn2Cc2ccc(CCl)cc2)n1 | 90.5% (inactive)
2 | CN(C)c1ccc(/C=C/C(=O)c2ccccc2)cc1 | 66.7% (inactive)
3 | Brc1ccc(-c2nc3ccccc3s2)cc1 | 99.6% (inactive)
4 | CCOC(=O)CSCCC#N | 118% (inactive)
5 | C=CCn1c(CN2CCN(c3cc4c(cc3F)c(=O)c(C(=O)O)cn4C3CC3)CC2)n[nH]c1=S | 90.1% (inactive)
6 | O=C(O)C(c1ccccc1)C(O)c1ccccc1 (stereo not given) | 97.8% (inactive)
7 | O=C(Nc1cccc(Cl)c1)c1cc(N=Nc2ccc([N+](=O)[O-])cc2Cl)ccc1O | 38.2% (inactive)
8 | N=c1sc(Cc2ccc(Cl)cc2)cn1CC(=O)c1ccc(F)cc1 | 94.8% (inactive)
9 | Cc1cccc(CNc2c3ccccc3nc3ccccc23)c1 | 12.5% (inactive)
10 | COC(=O)CCCCCCCCC1(C)C=CC(C(C)O)=CC1 (stereo not given) | 99.4% (inactive)
11 | CCCn1ccnc1C(O)c1ccc(OCc2ccccc2)c(OC)c1 (stereo not given) | 96.7% (inactive)
12 | O=C(O)/C=C/c1cn(-c2ccccc2)nc1-c1ccc(F)cc1 | 103% (inactive)
13 | CCN1CCN(c2nc(C)cc(NCc3cc(Nc4ccnc5cc(Cl)ccc45)ccc3F)n2)CC1 | -7.3% (active)
14 | Cn1ncc2c(Sc3ccc(Cl)cc3)ncnc21 | 81.4% (inactive)
15 | COCCOC(=O)NC(=O)Nc1ccc(C(=O)c2ccc(Cl)cc2)cc1 | -13.3% (active)
16 | Clc1ccc(CN2COc3c(ccc4cccnc34)C2)cc1Cl | -63.5% (active)
17 | CC(C)(C)c1cc(C=Nc2cccc(C(F)(F)F)c2)c(O)c(C(C)(C)C)c1 | 90.1% (inactive)
18 | NS(=O)(=O)c1ccc(-n2nc(-c3ccccc3)ccc2=O)cc1 | 89.9% (inactive)
19 | c1cc2[nH]ncc2cc1-c1nc2ccc3[nH]ncc3c2c2c1CCC2 | -4.44% (active)
20 | C=CC(=O)OCCCCCCCC | 88.6% (inactive)
21 | CCCCCn1sc(=O)n(Cc2ccc(CNC(=O)OCc3ccc4c(Cl)cc(Cl)c(O)c4n3)cc2)c1=O | 63.5% (inactive)
22 | O=[N+]([O-])c1cccc(-c2cc(-c3cc(Br)ccc3O)[nH]n2)c1 | -17.1% (active)
23 | Nc1ccc(-n2c(=O)oc3ccc(Cl)cc3c2=O)c(Cl)c1 | -42.8% (active)
24 | COc1cc(-c2cc(C(=O)N3CCN(C(=O)c4ccccc4NCc4ccco4)CC3)nc3cc(-c4ccccc4)nn23)cc(OC)c1OC | 11.6% (inactive)
25 | CCOc1ccc(C(C[N+](=O)[O-])Sc2ccccc2N)cc1 (stereo not given) | -16.2% (active)
